From PubChem BioAssay (NCATS) come the findings set out here.

Molecules are shown by their SMILES. The source made the active and inactive calls. Entries that show only a call come without a potency. Calls come from the whole dose curve; as a rule, active = well fitted activation curve with a large enough effect; inconclusive = small, poorly fitted or top-dose-only effect; inactive = flat fitted curve, though single readings scatter.

A short description of one experiment: Confirmation and Secondary Assay for Modulators of Hemoglobin Beta Chain Splicing at IVS2 654 locus (AID 910).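 Note: per-well total GFP intensity by laser scanning cytometry after 2-day treatment.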 The conditions noted are these: HeLa EGFP-654 splicing reporter, GFP fluorescence, 48 h; series mostly up to 46.1 µM. The procedure, abridged:
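HeLa cells stably carrying EGFP interrupted by mutant beta-globin IVS2-654 intron (CMV-driven) were treated with compound for 2 days at 37C; corrected splicing was scored as total peak GFP intensity per well (488 nm excitation, 500-520 nm emission).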
On to `NCC(=O)CCC(=O)O`, for which the molecule was classed as inactive.

Regarding `O=C(O)c1ccccc1O`, the call was inactive.

For the molecule `O=C(CCCN1CCN(c2ccccn2)CC1)c1ccc(F)cc1`, the molecule was classed as inactive.

Take `O=c1cc[nH]c(=S)[nH]1`: the outcome was inactive.

Take `CC(COc1ccccc1)NC(C)C(O)c1ccc(O)cc1` (centres undefined): the call was inactive.

Turning to `CCCCCCCCCCCCCCCCCCOCC(O)CO` (centres undefined), the outcome was inactive.

In the case of `CNCC(O)c1ccc(O)c(O)c1` (centres undefined), the molecule was called inactive.

For the molecule `Cn1cc[nH]c1=S`, the molecule was classed as inactive.

`CCN(CC)C(C)CN1c2ccccc2Sc2ccccc21` (centres undefined): the molecule was classed as inactive.

Turning to `O=C(Oc1ccccc1C(=O)O)c1ccccc1O`, the molecule was classed as inactive.

As to `c1ccc2c(CC3=NCCN3)cccc2c1`, the call was inactive.

As to `CSc1ccc2c(c1)N(CCC1CCCCN1C)c1ccccc1S2` (centres undefined), the call was inactive.

Regarding `OCC(O)CN1CCN(c2ccccc2)CC1` (centres undefined), the outcome was inactive.

For the molecule `Nc1ccc(S(=O)(=O)Nc2ccc(Cl)nn2)cc1`, the outcome was inactive.

With `CN(C)CC[C@@H](c1ccc(Cl)cc1)c1ccccn1`, the call was inactive.

For `CSc1ccc2c(c1)C(N1CCN(C)CC1)Cc1ccccc1S2` (centres undefined), the call was inactive.

Consider `CN1CCOC(c2ccccc2)c2ccccc2C1` (centres undefined), for which the molecule was called inactive.

In the case of `NS(=O)(=O)c1cc2c(cc1Cl)NC(CSCc1ccccc1)=NS2(=O)=O`, the outcome was inactive.

As to `NS(=O)(=O)c1cc2c(cc1C(F)(F)F)NC(Cc1ccccc1)NS2(=O)=O` (centres undefined), the molecule was classed as inactive.

Regarding `CC(CN1c2ccccc2Sc2ccccc21)N(C)C` (centres undefined), the molecule was called inactive.

Regarding `CNCCC(Oc1ccc(C(F)(F)F)cc1)c1ccccc1` (centres undefined), the call was inactive.

With `CC(C)(C(=O)O)c1ccc(C(O)CCCN2CCC(C(O)(c3ccccc3)c3ccccc3)CC2)cc1` (centres undefined), the outcome was inactive.

As for `CCn1cc(C(=O)O)c(=O)c2cnc(N3CCNCC3)nc21`, the molecule was called inactive.

Regarding `Nc1ccc(S(=O)(=O)NC(=O)c2ccccc2)cc1`, the molecule was called inactive.

As for `CC(CN(C)C)CN1c2ccccc2CCc2ccccc21` (centres undefined), the molecule was called inactive.

With `Cc1c(Cl)cccc1Nc1ccccc1C(=O)O`, the molecule was called inactive.

In the case of `Nc1ccc(S(=O)(=O)Nc2nccs2)cc1`, the molecule was called inactive.

Another experiment is described as follows: Confirmation and Secondary Assay for Modulators of Hemoglobin Beta Chain Splicing at IVS2 705 locus (AID 930).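 Note: HeLa cells stably expressing the EGFP-705 splicing reporter; GFP fluorescence per well restored by corrected splicing of the IVS2-705 intron in EGFP.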 The note with it: HeLa EGFP-705 splicing reporter, GFP fluorescence, 48 h; series mostly up to 46.1 µM. In a few lines:
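HeLa IVS2-705 EGFP reporter cells, 500/well, compound 2 d at 37C; correct splicing yields fluorescent EGFP. Control: 500 nM antisense PNA. Read-out: total peak GFP intensity.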
Consider `NCC(=O)CCC(=O)O`, for which the Potency entry is “inactive”.

Take `O=C(O)c1ccccc1O`: the Potency entry was “inactive”.

`O=C(CCCN1CCN(c2ccccn2)CC1)c1ccc(F)cc1`: the Potency entry is “inactive”.

In the case of `O=c1cc[nH]c(=S)[nH]1`, the Potency entry was “inactive”.

With `CC(COc1ccccc1)NC(C)C(O)c1ccc(O)cc1` (centres undefined), the Potency result was “inactive”.

Consider `CCCCCCCCCCCCCCCCCCOCC(O)CO` (centres undefined), for which the Potency entry was “inactive”.

As to `CNCC(O)c1ccc(O)c(O)c1` (centres undefined), the Potency result was “inactive”.

Take `Cn1cc[nH]c1=S`: the Potency result is “inactive”.

As to `CCN(CC)C(C)CN1c2ccccc2Sc2ccccc21` (centres undefined), the Potency entry was “inactive”.

Regarding `O=C(Oc1ccccc1C(=O)O)c1ccccc1O`, the Potency entry is “inactive”.

On to `c1ccc2c(CC3=NCCN3)cccc2c1`, for which the Potency result was “inactive”.

Take `CSc1ccc2c(c1)N(CCC1CCCCN1C)c1ccccc1S2` (centres undefined): the Potency entry is “inactive”.

For the molecule `OCC(O)CN1CCN(c2ccccc2)CC1` (centres undefined), the Potency result is “inactive”.

`Nc1ccc(S(=O)(=O)Nc2ccc(Cl)nn2)cc1`: the Potency result was “inactive”.

Turning to `CN(C)CC[C@@H](c1ccc(Cl)cc1)c1ccccn1`, the Potency entry is “inactive”.

For `CSc1ccc2c(c1)C(N1CCN(C)CC1)Cc1ccccc1S2` (centres undefined), the Potency result was “inactive”.

In the case of `CN1CCOC(c2ccccc2)c2ccccc2C1` (centres undefined), the Potency result was “inactive”.

Take `NS(=O)(=O)c1cc2c(cc1Cl)NC(CSCc1ccccc1)=NS2(=O)=O`: the Potency result is “inactive”.

For the molecule `NS(=O)(=O)c1cc2c(cc1C(F)(F)F)NC(Cc1ccccc1)NS2(=O)=O` (centres undefined), the Potency entry was “inactive”.

On to `CC(CN1c2ccccc2Sc2ccccc21)N(C)C` (centres undefined), for which the Potency entry was “inactive”.

Turning to `CNCCC(Oc1ccc(C(F)(F)F)cc1)c1ccccc1` (centres undefined), the Potency result is “inactive”.

As to `CC(C)(C(=O)O)c1ccc(C(O)CCCN2CCC(C(O)(c3ccccc3)c3ccccc3)CC2)cc1` (centres undefined), the Potency entry is “inactive”.

On to `CCn1cc(C(=O)O)c(=O)c2cnc(N3CCNCC3)nc21`, for which the Potency entry is “inactive”.

Take `Nc1ccc(S(=O)(=O)NC(=O)c2ccccc2)cc1`: the Potency result was “inactive”.

With `CC(CN(C)C)CN1c2ccccc2CCc2ccccc21` (centres undefined), the Potency entry is “inactive”.

As to `Cc1c(Cl)cccc1Nc1ccccc1C(=O)O`, the Potency entry was “inactive”.

Turning to `Nc1ccc(S(=O)(=O)Nc2nccs2)cc1`, the Potency entry was “inactive”.
